Test systems include DU-145 prostate; K-562 leukemia; MALME-3M melanoma; MDA-MB-231 breast; RXF 393 renal; SF-268 CNS; SF-295 CNS; SF-539 CNS; UACC-257 melanoma; M14 melanoma; HCT-15 colon; HT29 colon; SNB-75 CNS; SNB-19 CNS; U251 CNS; PC-3 prostate; SK-MEL-5 melanoma; UACC-62 melanoma; LOX IMVI melanoma; SK-MEL-28 melanoma.
Common to all, as to assay: NCI-60 one-dose screen, 48 h (100 = growth as untreated, 0 = no growth, -100 = all killed)
What all share (conditions): 10 µM

About 83,000 compounds went through this panel and 20% of them were active in at least one assay; those are over-represented in the sample as a whole.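 Results are percent growth after 48 hours of single-concentration exposure. 100 means growth as in untreated cells, lower positive values show inhibition; negative values down to -100 show cell death.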 Values without a mark were called inactive. Active and inactive are the calls of the source. Rule for the calls: active = growth percent below 10; inactive = the rest.

Regarding `COC(=O)C1(C(=O)OC)C2C(=O)C3C(C21)C3(C(=O)OC(C)(C)C)C(=O)OC(C)(C)C` (stereo not given), the growth with DU-145 prostate is 118%; in the assay on K-562 leukemia it was 103%; with MALME-3M melanoma, 115%; in the assay with MDA-MB-231 breast, 121%; in the assay on RXF 393 renal it was 105%; with SF-268 CNS it was 111%. The growth in the assay on SF-295 CNS is 103%; in the assay with SF-539 CNS it was 115%; with UACC-257 melanoma, 107%; in the assay with M14 melanoma, 104%; with HCT-15 colon, 108%; in the assay on HT29 colon, 112%. In addition, the growth is 88.5% in the assay on SNB-75 CNS; 110% with SNB-19 CNS; 104% in the assay on U251 CNS; 90.2% in the assay on PC-3 prostate; 100% with SK-MEL-5 melanoma; 112% in the assay on UACC-62 melanoma. The growth was 103% in the assay with LOX IMVI melanoma and 107% in the assay on SK-MEL-28 melanoma.
`C=C1C(=O)O[C@H]2[C@H]1CC/C(COC(=O)OCCCCCOC(=O)OC/C1=C/CC[C@@]3(C)O[C@H]3[C@H]3OC(=O)C(=C)[C@@H]3CC1)=C\CC[C@@]1(C)O[C@@H]21`: the growth with DU-145 prostate is -4.53% (active); in the assay on K-562 leukemia, 1.11% (active); with MALME-3M melanoma, -30.1% (active); with MDA-MB-231 breast, -87% (active); in the assay with RXF 393 renal, -69.8% (active); in the assay with SF-268 CNS it was 7.62% (active). Moreover, the growth was 45.4% in the assay on SF-295 CNS; -33.1% (active) with SF-539 CNS; -87% (active) with UACC-257 melanoma; -45.5% (active) in the assay on M14 melanoma; -87.7% (active) with HCT-15 colon; -85.6% (active) in the assay with HT29 colon. In addition, the growth in the assay with SNB-75 CNS was 80.3%; in the assay with SNB-19 CNS, 25.7%; in the assay with U251 CNS, 4.2% (active); in the assay with PC-3 prostate it was -25.9% (active); with SK-MEL-5 melanoma it was -78.8% (active); with UACC-62 melanoma, -26.4% (active). Also, the values for the growth in the assay on LOX IMVI melanoma and in the assay on SK-MEL-28 melanoma were -90.1% (active) and -11% (active), respectively.
Take `COCCOC(=O)NC(=O)Nc1ccc(/C(=N/O)c2ccc(Cl)cc2)cc1`: the growth was 4.9% (active) in the assay on DU-145 prostate; 6.7% (active) with K-562 leukemia; 90% in the assay with MALME-3M melanoma; 12.8% in the assay on MDA-MB-231 breast; -13.1% (active) in the assay on RXF 393 renal; 43.2% with SF-268 CNS. Further, the growth in the assay on SF-295 CNS is -8.84% (active); in the assay with SF-539 CNS, 1.64% (active); in the assay on UACC-257 melanoma, 71.6%; in the assay with M14 melanoma, 3.73% (active); in the assay with HCT-15 colon, 9.7% (active); in the assay with HT29 colon, -20.5% (active). For the same compound, the growth in the assay with SNB-75 CNS is 19.9%; in the assay with SNB-19 CNS, 31.4%; in the assay on U251 CNS, 17.9%; with PC-3 prostate, 26.1%; in the assay with SK-MEL-5 melanoma, -17.2% (active); with UACC-62 melanoma it was 15.7%. Further, the growth in the assay on LOX IMVI melanoma is 22.5%; in the assay with SK-MEL-28 melanoma, 69.1%.
For the compound `CCN1CCN(c2nc(NNC(=O)c3cccc(OC)c3)nc(N3CCN(C(c4ccccc4)c4ccccc4)CC3)n2)CC1`, the growth in the assay on DU-145 prostate was 81.4%; in the assay with K-562 leukemia it was 16.5%; in the assay on MALME-3M melanoma it was -79.5% (active); in the assay on MDA-MB-231 breast, 71.9%; in the assay with RXF 393 renal it was 56.1%; in the assay on SF-268 CNS, 80.9%. Further, the growth was 84% in the assay with SF-295 CNS; 71.6% in the assay on SF-539 CNS; 45.9% in the assay on UACC-257 melanoma; -43.2% (active) with M14 melanoma; 15.4% with HCT-15 colon; 9.36% (active) with HT29 colon. Besides, the growth in the assay on SNB-75 CNS is 61.9%; in the assay with SNB-19 CNS, 78.1%; in the assay on U251 CNS it was 41.8%; in the assay on PC-3 prostate, 41.9%; in the assay with SK-MEL-5 melanoma, 53.5%; in the assay on UACC-62 melanoma, 73.5%. For the same compound, the growth is 7.34% (active) in the assay on LOX IMVI melanoma and 63.2% with SK-MEL-28 melanoma.
For the compound `CN1/C(=C\C(I)C(I)C2=[N+](C)c3ccccc3C2(C)C)C(C)(C)c2ccccc21` (stereo not given), the growth in the assay on DU-145 prostate was 25.2%; with K-562 leukemia it was 7.4% (active); in the assay with MALME-3M melanoma it was 10.9%; in the assay with MDA-MB-231 breast, 12.2%; in the assay on RXF 393 renal it was 36.3%; with SF-268 CNS, 24%. In addition, the growth in the assay with SF-295 CNS is -18.2% (active); in the assay on SF-539 CNS, 18.6%; in the assay on UACC-257 melanoma, -11.8% (active); with M14 melanoma, 20.3%; in the assay on HCT-15 colon, 13.8%; in the assay with HT29 colon, 4.84% (active). The growth was 14.5% with SNB-75 CNS; 18.9% in the assay on SNB-19 CNS; 7.67% (active) with U251 CNS; 5.52% (active) with PC-3 prostate; -97.4% (active) in the assay on SK-MEL-5 melanoma; 19.4% in the assay on UACC-62 melanoma. Besides, the results for the growth in the assay on LOX IMVI melanoma and in the assay on SK-MEL-28 melanoma were 12% and 28.5%, respectively.
With `Cc1cc(OI)c(C(C)C)cc1-c1cc(C(C)C)c(OI)cc1C`, the growth with DU-145 prostate was 101%; in the assay with K-562 leukemia it was 98.8%; in the assay on MALME-3M melanoma it was 105%; in the assay on MDA-MB-231 breast, 104%; in the assay with RXF 393 renal it was 101%; in the assay with SF-268 CNS, 96.8%. In addition, the growth with SF-295 CNS was 101%; in the assay with SF-539 CNS, 94.3%; in the assay on UACC-257 melanoma, 101%; in the assay with M14 melanoma, 104%; with HCT-15 colon it was 105%; in the assay on HT29 colon, 101%. Also, the growth with SNB-75 CNS was 107%; in the assay on SNB-19 CNS, 104%; with U251 CNS it was 103%; in the assay on PC-3 prostate it was 98.6%; with SK-MEL-5 melanoma it was 103%; with UACC-62 melanoma it was 98.7%. The growth in the assay with LOX IMVI melanoma is 93.4%; in the assay with SK-MEL-28 melanoma, 103%.
In the case of `COc1ccc(-c2[nH]ncc2-c2cc(OC)c(OC)c(OC)c2)cc1`, the growth in the assay with DU-145 prostate was -23.9% (active); in the assay with K-562 leukemia, 6.11% (active); with MALME-3M melanoma, 57.2%; in the assay on MDA-MB-231 breast it was 4.38% (active); with RXF 393 renal, 0.469% (active); in the assay with SF-268 CNS, 16%. The growth is -1.07% (active) with SF-295 CNS; -28.1% (active) in the assay on SF-539 CNS; 42.6% with UACC-257 melanoma; 4.51% (active) with M14 melanoma; 10.3% in the assay with HCT-15 colon; -16.6% (active) in the assay on HT29 colon. The growth with SNB-75 CNS is 49.1%; in the assay on SNB-19 CNS, 44.5%; in the assay on U251 CNS it was 6.25% (active); in the assay on PC-3 prostate it was 11.8%; in the assay on SK-MEL-5 melanoma, -22.1% (active); with UACC-62 melanoma, 35.2%. For the same compound, the growth in the assay with LOX IMVI melanoma is 27.8%; in the assay with SK-MEL-28 melanoma it was 37.2%.

For the origin of these results see PubChem BioAssay (NCI).
